The list is not random: actives were taken first. Their share in the collection is about 2.7%.
CHT allo act – CHT positive allosteric modulators, primary screen, cell-based, membrane potential dye, choline EC20 | High affinity choline transporter 1 (Homo sapiens), Q9GZV3 | CHT-expressing cells; active compounds read high; LV-AA mutant CHT in HEK293 cells | B-score at 10 µM | 310,000 tested, 0.49% active | AID 488977, 2010;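 active = initial fluorescence not abnormally high and integrated response B-score, plate-corrected, over 3 SD above library mean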
ANO1 block – TMEM16A chloride channel inhibitors, primary screen, cell-based, HTS | Anoctamin-1 (Mus musculus), Q8BHY3 | normalized B-score (activity score, 25-100; higher = stronger inhibition) at 10 µM | 310,000 tested, 1.2% active | HEK293 TMEM16A/YFP iodide influx fluorescence, ionomycin;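 active = ratio plate-corrected score three or more library SD toward inhibition, starting fluorescence score within five deviations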;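 note: score derived from kinetic fluorescence span divided by baseline fluorescence per well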
IDE act – human IDE activators in live cells, primary screen, fluorescence polarization, HEK cells, FAbeta-B substrate | Insulin-degrading enzyme (Homo sapiens), P14735 | activation, % at 5.96 µM | 340,000 tested, 0.073% active | FAbeta-B cleavage; 0% vehicle, 100% cell-free pure enzyme wells | AID 493087, 2011;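 active = activation above the mean of all tested compounds plus 3 SD, set per screening campaign, cut at about 17% in these data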
Target sequence (P14735 whole entry, looked up): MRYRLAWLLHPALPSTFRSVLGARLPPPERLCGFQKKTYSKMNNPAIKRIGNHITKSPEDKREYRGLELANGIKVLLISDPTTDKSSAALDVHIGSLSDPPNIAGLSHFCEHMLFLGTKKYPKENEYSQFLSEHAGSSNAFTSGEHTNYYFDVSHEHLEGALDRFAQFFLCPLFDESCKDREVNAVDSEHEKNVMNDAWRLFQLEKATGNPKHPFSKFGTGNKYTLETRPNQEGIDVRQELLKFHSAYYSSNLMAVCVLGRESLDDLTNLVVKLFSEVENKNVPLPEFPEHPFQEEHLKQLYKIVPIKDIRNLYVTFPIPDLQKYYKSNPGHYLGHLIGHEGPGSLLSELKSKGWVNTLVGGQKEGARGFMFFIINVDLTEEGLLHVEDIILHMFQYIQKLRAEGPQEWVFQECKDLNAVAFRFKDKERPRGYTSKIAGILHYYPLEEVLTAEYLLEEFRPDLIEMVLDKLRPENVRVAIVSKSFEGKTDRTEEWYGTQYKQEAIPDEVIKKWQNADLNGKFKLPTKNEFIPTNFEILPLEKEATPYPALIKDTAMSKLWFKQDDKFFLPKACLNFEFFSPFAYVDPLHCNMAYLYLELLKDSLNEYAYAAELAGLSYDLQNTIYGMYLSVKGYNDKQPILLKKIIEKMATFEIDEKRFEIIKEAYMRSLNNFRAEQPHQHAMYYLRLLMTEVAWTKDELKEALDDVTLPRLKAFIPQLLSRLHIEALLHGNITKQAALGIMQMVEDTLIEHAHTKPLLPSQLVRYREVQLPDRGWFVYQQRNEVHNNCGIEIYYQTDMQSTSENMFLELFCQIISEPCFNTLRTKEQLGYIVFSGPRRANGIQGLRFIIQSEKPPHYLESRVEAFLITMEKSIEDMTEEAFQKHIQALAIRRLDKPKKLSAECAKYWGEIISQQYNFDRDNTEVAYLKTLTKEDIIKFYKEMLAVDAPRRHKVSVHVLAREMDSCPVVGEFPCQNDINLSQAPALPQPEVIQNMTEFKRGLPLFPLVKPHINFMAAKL
CHT block – inhibitors of human choline transporter CHT; 310,000 tested, 0.86% active; AID 488975, 2010; CHT-expressing cells, membrane potential dye, choline response; active compounds read low; High affinity choline transporter 1 (Homo sapiens), Q9GZV3; B-score at 10 µM;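 active = B-score over 3 SD under the library average, and starting fluorescence ratio not unusually high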;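 note: choline stimulus applied at its EC90 after an EC20 pre-addition; B-score computed on integrated fluorescence ratio after choline addition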
IDE inh – human IDE inhibitors in live cells, primary screen, fluorescence polarization, HEK cells, FAbetaB substrate; Insulin-degrading enzyme (Homo sapiens), P14735; FAbetaB cleavage; inhibition, % at 5.59 µM; 320,000 tested, 0.41% active; AID 434962, 2010;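 active = percent inhibition above the average of all tested compounds plus 3 SD, set per screening campaign, cut at about 16% in these data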;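 note: IDE supplied by intact live HEK cells; FP after avidin binding of uncleaved biotin substrate so inhibition keeps polarization high; 0% = DMSO wells and 100% = 60 µM reference IDE inhibitor Ii1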
TMEM16A act – TMEM16A chloride channel activators or potentiators, primary screen, cell-based, HTS; HEK293 TMEM16A/YFP-H148Q/I152L, iodide quench fluorescence; active compounds read low; B-score at 10 µM; 340,000 tested, 0.3% active; AID 623877, 2012;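 active = fluorescence-ratio B-score plate-corrected deviation score at least 3 library SD below zero, with starting fluorescence score within 5 deviations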;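 note: channel opened by trigger with iodide after compound preincubation; score built on the fluorescence ratio of max minus min over baseline; more negative score means more quench and so TMEM16A activation or potentiation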
CHT activ conf – CHT activators, confirmation, cell-based, membrane potential dye, duplicate. shares compounds with CHT allo act. CHT-expressing cells, membrane potential dye fluorescence (FDSS); % of choline EC20–EC90 response window; HEK293 expressing CHT LV-AA mutant; choline added at its EC20. activation, % at 10 µM. 2,500 tested, 91% active. AID 504833, 2011;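 active = primary screen active, with duplicate mean activation above negative control mean plus 3 SD, cut at about 11% in these data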
HEK293 MP dye – membrane potential response in parental HEK293 cells, counter-screen for CHT activator project, cell-based, membrane potential dye; AID 623908, 2012; shares compounds with CHT allo act; ratio readout change at 10 µM, hits read low; membrane potential dye fluorescence (FDSS); measured after EC20 choline addition; 2,500 tested, 62% active;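 active = duplicate-averaged ratio beyond 3 SD from buffer wells, up or down, though filed actives are nearly all decreases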
* = called active by the depositor; i = inactive; . = no result shown.

SMILES	CHT allo act	ANO1 block	IDE act	CHT block	IDE inh	TMEM16A act	CHT activ conf	HEK293 MP dye
Nc1ccccc1SC/C=C/CSc1ccccc1N	i	i	5	i	3	i	.	.
Cn1c(-c2ccccc2)c(C=O)c2ccccc21	i	i	3	i	13	i	.	.
O=C(N/N=C/c1ccc([N+](=O)[O-])o1)c1ccncc1	i	i	.	i	3	i	56*	-47*
Cc1ccc(C(C)C)c(OCC(=O)Nc2ccc3c(c2)nc(CCN2CCCCC2)n3C)c1	i	i	2	i	4	i	25*	-27*
CN(C)C(CNC(=O)c1cccc(S(=O)(=O)NCc2ccccc2)c1)c1ccccc1 (centres undefined)	.	.	-1	.	.	i	.	.
Cc1nnc2n(-c3ccccc3)c(=O)c3c4c(sc3n12)CCCC4	6.5*	i	0	i	5	i	26*	-40*
Cc1cc(N2CCOCC2)nc2ccc(NC(=O)CCC(=O)N3CCCC(C)C3)cc12 (centres undefined)	i	i	8	i	8	i	41*	-36*
O=C(Nc1ccccc1)OC1CCC2CC1CCC2OC(=O)Nc1ccccc1 (centres undefined)	i	i	-6	i	9	i	32*	i
Cc1nc(-c2ccc(F)cc2)c(CC(=O)N2CCN(S(=O)(=O)c3cccc([N+](=O)[O-])c3)CC2)s1	.	.	2	.	.	i	.	.
O=C(CN1C(=O)NC2(CCOc3ccccc32)C1=O)c1ccc(F)cc1 (centres undefined)	i	i	0	i	0	i	.	.
Cc1ccc(NC(=O)COC(=O)c2c[nH]c3ccccc23)cc1C	.	.	2	.	-6	i	.	.
CC(C(=O)N1CCc2ccccc21)N1CCN(Cc2ccccc2)CC1 (centres undefined)	i	i	1	i	-2	i	.	.
CCCN(CC(=O)Nc1ccccc1C)C(=O)c1ccc(C)c(S(=O)(=O)N2CCCCC2)c1	i	i	2	i	0	i	14*	i
Cn1cc(S(=O)(=O)N2CCCC2)cc1C(=O)O	.	.	3	.	-2	i	.	.
Cc1ccc(C)c(CN2C(=O)CSc3ccc(C(=O)NCC(C)CN4CCC(C)CC4)cc32)c1 (centres undefined)	6.8*	i	3	i	-3	i	40*	-34*
CCOC(=O)C1(CCOc2ccccc2)CCN(Cc2ccncc2)CC1	i	i	-1	i	10	i	.	.
COc1ccccc1CN(C)C(=O)C(c1ccccc1)c1ccccc1	11*	i	1	i	3	i	30*	i
CC1(C)Cc2c(sc3nc(NCCN4CCOCC4)n4ncnc4c23)CO1	6.5*	i	2	i	-8	i	62*	-62*
CN(C(=O)c1ccc(NC(=O)Cc2ccc(NC(=O)C3CCN(C(=O)C4CC4)CC3)cc2)cc1)C1CCCC1	.	.	3	.	.	.	.	.
Cc1cc(N2CCN(C)CC2)nc2ccc(NC(=S)NCCCN3CCc4ccccc4C3)cc12	i	i	-1	i	-4	i	.	.
CN(C)c1cccc2c(C=C(C#N)C#N)ccc(N(C)C)c12	11*	i	2	i	-3	i	57*	-73*
COC(=O)CSc1nc(C)cc(Oc2ccccc2)n1	i	i	5	i	3	i	.	.
Cc1cc(C)c(/C=N/NC(N)=O)c(C)c1/C=N/NC(N)=O	6.4*	i	3	i	-1	i	47*	-62*
Cc1ccc(N2CC(C(=O)N(C)CC(=O)Nc3ccc(Cl)c(C(F)(F)F)c3)CC2=O)cc1 (centres undefined)	i	i	6	i	-5	i	.	.
COCCN(C(=S)Nc1ccc(OC)cc1)C(C)c1cccs1 (centres undefined)	8.1*	i	-6	i	0	i	6	i
SMILES	CHT allo act	ANO1 block	IDE act	CHT block	IDE inh	TMEM16A act	CHT activ conf	HEK293 MP dye
CC(C)(C)CC(C)(C)NC1=CC(=O)OC12CCCCC2	i	i	0	i	-2	i	.	.
Cc1ccc(C2C=C(c3ccccc3)Nc3ncnn32)cc1 (centres undefined)	i	i	1	i	9	i	.	.
Cc1cc(C)n2nc(C(=O)Nc3ccc(S(=O)(=O)N(C)C)cc3)nc2n1	8.2*	i	3	i	-4	i	60*	-56*
COCC1CCN(C(=O)C2CCC(=O)N(CCc3cccc(F)c3)C2)CC1 (centres undefined)	i	i	-2	i	3	i	.	.
CC[C@H]1CN2CCc3cc(OC)c(OC)cc3C2C[C@@H]1C[C@H]1NCCc2cc(OC)c(OC)cc21 (some centres undefined)	14*	i	2	i	6	i	41*	-43*
CCCC(=O)N/C(N)=N/c1nc(C)c2ccccc2n1	i	i	9	i	1	i	36*	-46*
C#Cc1ccc(CN2CCCC(C(=O)Nc3ccccc3Oc3cccnc3)C2)cc1 (centres undefined)	i	i	4	i	3	i	17*	i
COc1cc(C(=O)N/N=C/c2ccsc2C)cc(OC)c1OC	i	i	5	i	-2	i	19*	i
Cc1nnc(NCCc2ccccc2)c2ccccc12	7.2*	i	2	i	6	i	39*	-49*
Cn1c(-c2ccc3c(c2)OCO3)cnc1NCc1ccc(Cl)cc1	i	i	5	i	-4	i	.	.
Cc1ccc(-n2c(SCCN)nnc2-c2cccc(C)c2)cc1	i	i	8	i	6	i	17*	i
CCN(CC)CCCNc1nc(CN2CCOCC2)nc2sc3c(c12)CCC3	7.7*	i	1	i	5	i	59*	-57*
CCOC(=O)C1CCN(C(=O)C2CCN(S(=O)(=O)c3cc(Cl)ccc3OCC)CC2)CC1	i	i	3	i	2	i	.	.
